PubChem BioAssay

Experiment: hit retest on RPL19A-GFP reporter strain – cell-based, S. cerevisiae, flow cytometry, cherry picks, mother/daughter gates, confirmation (AID 2270)
Conditions: 3 h, measured here: daughter cell gate, at 10 µM, stronger effect = lower value, 100 = same GFP as DMSO wells

Going from `COc1cccc2cc(C(=O)N3CCN(C/C=C/c4ccccc4)CC3)c(=O)oc12` to `O=C(c1ccccc1Br)N1CCN(c2ccccc2)CC1`, the GFP response vs DMSO rises from 99.6% to 106%.

Compared with `O=S(=O)(/N=C(\Sc1ccc(Cl)cc1)c1ccccc1)c1ccccc1`, `Nc1ccccc1NC(=O)c1ccccc1` is higher in GFP response vs DMSO: 94.4% for the first, 103% for the second.

Going from `Cc1ccc(/C=c2\sc3nc(-c4cccs4)nn3c2=O)o1` to `Cc1ccc(/C=C/C(=O)N2CC(C)CC(C)C2)o1` (stereo not given), the GFP response vs DMSO rises from 95.9% to 105%.

First: N=c1n(CCN2CCCCC2)c2ccccc2n1CC(=O)c1ccc(Cl)c(Cl)c1
Second: Cn1c(=O)[nH]c(=O)c2c1nc(N1CCCCC1)n2CCOc1ccccc1
The GFP response vs DMSO of the first is lower: 99% for the first, 99.5% for the second.

Compared with `COc1ccc(/C=C/C(=O)NC(=S)NNC(=O)c2cnccn2)cc1`, `COc1ccc(/C=C/C(=O)c2ccc(OC)cc2O)cc1` is higher in GFP response vs DMSO: 91.1% for the first, 100% for the second.

Going from `CCCCNc1c(-c2ccc(SC(C)CC)cc2)nc2ccccn12` (stereo not given) to `CC(C)(C)n1nc(-c2ccc(Cl)cc2)c2c(N)ncnc21`, the GFP response vs DMSO falls from 88.6% to 39.7%.

Compared with `CCOC(=O)Cc1csc(NC(=O)CSc2nnc(-c3ccc(C)cc3)o2)n1`, `CCOC(=O)CSC1=NC(=O)/C(=C\c2ccc(Cl)cc2)S1` is lower in GFP response vs DMSO: 98.8% for the first, 87.9% for the second.

First: COc1ccc(C2=NN(S(C)(=O)=O)C(c3ccc4nccnc4c3)C2)cc1 (stereo not given)
Second: COc1ccc(C(=O)Nc2cccc(C)c2)cc1
The GFP response vs DMSO of the first is higher: 99.8% for the first, 99.3% for the second.

Going from `Oc1c(Br)cc(Br)cc1C=Nc1ccc2c(c1)OCO2` to `Cc1c(NC(=O)Nc2ccc3c(c2)OCO3)c(=O)n(-c2ccccc2)n1C`, the GFP response vs DMSO rises from 88.5% to 99.1%.

Compared with `CCOc1ccc(Nc2nc(N(C)c3ccccc3)nc(N)c2[N+](=O)[O-])cc1`, `CCOc1ccc(Nc2ccc(C(=O)O)cc2[N+](=O)[O-])cc1` is higher in GFP response vs DMSO: 94.7% for the first, 98.4% for the second.

Compared with `CC[n+]1cc(C)ccc1/C=C/c1ccc(N(C)C)cc1`, `Cc1ccccc1N1C(=O)c2cccc3c(N(C)CCO)ccc(c23)C1=O` is lower in GFP response vs DMSO: 106% for the first, 99.8% for the second.

Going from `COc1ccc(-c2sc(C(=O)c3ccc(Cl)cc3Cl)cc2CC(=O)O)cc1` to `COc1ccc(C(=O)/C=C/c2ccccc2C(F)(F)F)cc1`, the GFP response vs DMSO rises from 95.9% to 99.1%.

Compared with `COCc1nnc(NC(=O)c2ccc(S(=O)(=O)N3CCCCCC3)cc2)o1`, `NS(=O)(=O)c1ccc(S(=O)(=O)c2ccccc2)nc1` is lower in GFP response vs DMSO: 99.8% for the first, 99.1% for the second.

First: CC(C)c1ccc(C2C3CSCC=C3C(C#N)=C(N)C2(C#N)C#N)cc1 (stereo not given)
Second: Cc1nn(Cc2ccc([N+](=O)[O-])cc2)c(=O)n1-c1cccc(Cl)c1
The GFP response vs DMSO of the first is higher: 97.8% for the first, 96.6% for the second.

Compared with `CC(C)(C)C(=O)C(Cl)C(=O)Nc1ccccc1` (stereo not given), `O=C(/C=C/c1ccccc1)Nc1ncn[nH]1` is higher in GFP response vs DMSO: 89.6% for the first, 97.3% for the second.

Going from `CCOc1c(Br)ccc2c1sc1nc[nH]c(=O)c12` to `CCc1noc(C)c1C(=O)Nc1nc(-c2cc(C)ccc2C)c(C)s1`, the GFP response vs DMSO rises from 99.8% to 103%.

First: Cc1cc(NC(=O)c2cc3ccccc3o2)ccc1NC(=O)c1ccccc1
Second: C/C(=N\NC(=O)c1ccc(Br)cc1)c1ccccc1
The GFP response vs DMSO of the first is lower: 97.4% for the first, 97.9% for the second.

Going from `O=C1c2ccccc2C(=O)c2c([N+](=O)[O-])ccc(O)c21` to `O=c1oc2cc(Oc3c([N+](=O)[O-])cc(C(F)(F)F)cc3[N+](=O)[O-])ccc2c2c1CCCC2`, the GFP response vs DMSO falls from 91.2% to 90.7%.

Compared with `CCCCCCCCC/C(=N\O)c1ccccn1`, `COc1cccc2c1Oc1ncccc1N(C(=O)CCC(=O)NCc1ccc(C)cc1)C2` is higher in GFP response vs DMSO: 81.4% for the first, 100% for the second.

Compared with `Cc1occc1-c1nnc(-c2cc([N+](=O)[O-])cc([N+](=O)[O-])c2)o1`, `Cc1nnc(NC(=O)c2csc3c2CCC(C)C3)s1` (stereo not given) is higher in GFP response vs DMSO: 82.8% for the first, 87.2% for the second.

Same assay, conditions: 3 h, measured here: mother cell gate, at 10 µM, stronger effect = lower value, 100 = same GFP as DMSO wells

Going from `COc1cccc2cc(C(=O)N3CCN(C/C=C/c4ccccc4)CC3)c(=O)oc12` to `O=C(c1ccccc1Br)N1CCN(c2ccccc2)CC1`, the GFP response vs DMSO rises from 98% to 105%.

Compared with `O=S(=O)(/N=C(\Sc1ccc(Cl)cc1)c1ccccc1)c1ccccc1`, `Nc1ccccc1NC(=O)c1ccccc1` is higher in GFP response vs DMSO: 90.2% for the first, 99.8% for the second.

Going from `Cc1ccc(/C=c2\sc3nc(-c4cccs4)nn3c2=O)o1` to `Cc1ccc(/C=C/C(=O)N2CC(C)CC(C)C2)o1` (stereo not given), the GFP response vs DMSO rises from 95.4% to 101%.

`N=c1n(CCN2CCCCC2)c2ccccc2n1CC(=O)c1ccc(Cl)c(Cl)c1` and `Cn1c(=O)[nH]c(=O)c2c1nc(N1CCCCC1)n2CCOc1ccccc1` are the same in GFP response vs DMSO: 100% for the first, 100% for the second.

Going from `COc1ccc(/C=C/C(=O)NC(=S)NNC(=O)c2cnccn2)cc1` to `COc1ccc(/C=C/C(=O)c2ccc(OC)cc2O)cc1`, the GFP response vs DMSO rises from 79.2% to 99.3%.

Compared with `CCCCNc1c(-c2ccc(SC(C)CC)cc2)nc2ccccn12` (stereo not given), `CC(C)(C)n1nc(-c2ccc(Cl)cc2)c2c(N)ncnc21` is lower in GFP response vs DMSO: 95.8% for the first, 45.6% for the second.

Compared with `CCOC(=O)Cc1csc(NC(=O)CSc2nnc(-c3ccc(C)cc3)o2)n1`, `CCOC(=O)CSC1=NC(=O)/C(=C\c2ccc(Cl)cc2)S1` is lower in GFP response vs DMSO: 101% for the first, 94.6% for the second.

Compared with `COc1ccc(C2=NN(S(C)(=O)=O)C(c3ccc4nccnc4c3)C2)cc1` (stereo not given), `COc1ccc(C(=O)Nc2cccc(C)c2)cc1` is lower in GFP response vs DMSO: 102% for the first, 96.9% for the second.

Going from `Oc1c(Br)cc(Br)cc1C=Nc1ccc2c(c1)OCO2` to `Cc1c(NC(=O)Nc2ccc3c(c2)OCO3)c(=O)n(-c2ccccc2)n1C`, the GFP response vs DMSO rises from 98.5% to 99%.

Going from `CCOc1ccc(Nc2nc(N(C)c3ccccc3)nc(N)c2[N+](=O)[O-])cc1` to `CCOc1ccc(Nc2ccc(C(=O)O)cc2[N+](=O)[O-])cc1`, the GFP response vs DMSO rises from 91.7% to 104%.

Going from `CC[n+]1cc(C)ccc1/C=C/c1ccc(N(C)C)cc1` to `Cc1ccccc1N1C(=O)c2cccc3c(N(C)CCO)ccc(c23)C1=O`, the GFP response vs DMSO falls from 103% to 100%.

Compared with `COc1ccc(-c2sc(C(=O)c3ccc(Cl)cc3Cl)cc2CC(=O)O)cc1`, `COc1ccc(C(=O)/C=C/c2ccccc2C(F)(F)F)cc1` is higher in GFP response vs DMSO: 95.8% for the first, 99.5% for the second.

Compared with `COCc1nnc(NC(=O)c2ccc(S(=O)(=O)N3CCCCCC3)cc2)o1`, `NS(=O)(=O)c1ccc(S(=O)(=O)c2ccccc2)nc1` is lower in GFP response vs DMSO: 105% for the first, 96.9% for the second.

First: CC(C)c1ccc(C2C3CSCC=C3C(C#N)=C(N)C2(C#N)C#N)cc1 (stereo not given)
Second: Cc1nn(Cc2ccc([N+](=O)[O-])cc2)c(=O)n1-c1cccc(Cl)c1
The GFP response vs DMSO of the first is lower: 95.3% for the first, 96.6% for the second.

First: CC(C)(C)C(=O)C(Cl)C(=O)Nc1ccccc1 (stereo not given)
Second: O=C(/C=C/c1ccccc1)Nc1ncn[nH]1
The GFP response vs DMSO of the first is lower: 72.1% for the first, 96% for the second.

Compared with `CCOc1c(Br)ccc2c1sc1nc[nH]c(=O)c12`, `CCc1noc(C)c1C(=O)Nc1nc(-c2cc(C)ccc2C)c(C)s1` is higher in GFP response vs DMSO: 100% for the first, 103% for the second.

Going from `Cc1cc(NC(=O)c2cc3ccccc3o2)ccc1NC(=O)c1ccccc1` to `C/C(=N\NC(=O)c1ccc(Br)cc1)c1ccccc1`, the GFP response vs DMSO falls from 99.8% to 98%.

Going from `O=C1c2ccccc2C(=O)c2c([N+](=O)[O-])ccc(O)c21` to `O=c1oc2cc(Oc3c([N+](=O)[O-])cc(C(F)(F)F)cc3[N+](=O)[O-])ccc2c2c1CCCC2`, the GFP response vs DMSO rises from 74.2% to 86.8%.

Compared with `CCCCCCCCC/C(=N\O)c1ccccn1`, `COc1cccc2c1Oc1ncccc1N(C(=O)CCC(=O)NCc1ccc(C)cc1)C2` is higher in GFP response vs DMSO: 82.6% for the first, 103% for the second.

Going from `Cc1occc1-c1nnc(-c2cc([N+](=O)[O-])cc([N+](=O)[O-])c2)o1` to `Cc1nnc(NC(=O)c2csc3c2CCC(C)C3)s1` (stereo not given), the GFP response vs DMSO rises from 85.9% to 93.3%.
